The supplement of paper PMC10338343
± gives the standard deviation.

What was measured:
[1] = tested on: MILI (PIWIL2) piRISC loaded with L1MC piRNA (26 nt); assay: pre-steady-state target cleavage rate (min^-1); guide: L1MC piRNA 5'p-UAACUAAAUACUAUGCAAGCUGUAGG; higher = faster piRNA-guided slicing of the target
Summary of the method: (§1)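 Cleave-'n-Seq reactions paired 0.1 nM transcribed, DNA-blocked target RNA library with 1 nM active affinity-purified piRISC holding one synthetic guide, plus or minus 500 nM GTSF1 partner protein, in HEPES–potassium acetate buffer at 33 °C for 0–8 or 0–960 min. After sequencing of uncleaved targets and normalisation to depth and weakly complementary targets, the pre-steady-state cleavage rate was taken from a burst-and-steady-state fit. Three trials were pooled, and k3 was capped at 0.0001 min^-1.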

[2] = tested on: EfPiwi piRISC loaded with L1MC piRNA (26 nt); assay: pre-steady-state target cleavage rate (min^-1); auxiliary factor: 500 nM Ephydatia muelleri Gtsf1; guide: L1MC piRNA 5'p-UAACUAAAUACUAUGCAAGCUGUAGG; MIWI and MILI are mouse PIWI proteins and EfPiwi is from a freshwater sponge; tags in brackets are library labels; higher = faster piRNA-guided slicing of the target
Summary of the method: as §1

[3] = auxiliary factor: 500 nM mouse GTSF1
[4] = auxiliary factor: none (no GTSF1)

Row | Sequence | pre-steady-state target cleavage rate [1, 3] | pre-steady-state target cleavage rate [1, 4] | pre-steady-state target cleavage rate [2]
1 | UCCUGCUAGAGCUUGCAUAGUAUUUUGUUA | 0.172 ± 0.025 | 0.00521 ± 0.0022 | 0.00421 ± 0.0016
2 | UCCUGGUACAGCAUUGCAUAGUAUUUAGUUA | 0.257 ± 0.039 | 0.0159 ± 0.0049 | 0.0107 ± 0.004
3 | UCCUGGAUCAGCUAGCAAAGUAUUUAGUUA | 0.0976 ± 0.012 | 0.00566 ± 0.0019 | 0.00308 ± 0.0029
4 | UCCUGGUACAGCUUUGCAUAGUAUUUAGUUA | 0.185 ± 0.018 | 0.0164 ± 0.0048 | 0.00974 ± 0.0035
5 | UCCUCCUACAGCUUGACAUAGUAUUUAGUUA | 0.267 ± 0.018 | 0.00554 ± 0.0024 | 0.016 ± 0.0056
6 | UCCUGGAUCAGGUUGGAUAGUAUUUAGUUA | 0.164 ± 0.013 | 0.0112 ± 0.0027 | 0.00425 ± 0.003
7 | UCCUGCUACAGCUAUGCAUAGUAUUUAGUUA | 0.257 ± 0.022 | 0.0069 ± 0.0021 | 0.012 ± 0.0044
8 | UCCUGGAUGAGCUUGCUUAGUAAUUAGUUA | 0.191 ± 0.019 | 0.00839 ± 0.0025 | 0.00425 ± 0.0027
9 | UCCUGGAGCAGCUUGCAUAGUAUUUAGUUA | 0.333 ± 0.021 | 0.0118 ± 0.0032 | 0.101 ± 0.024
10 | UCCUGGAUCAGCCUGCAUAGUAUUUAGUUA | 0.244 ± 0.026 | 0.0068 ± 0.0031 | 0.0209 ± 0.006
11 | UCCUGGAACAGCUGUGCAUAGUAUUUAGUUA | 0.206 ± 0.015 | 0.00954 ± 0.0024 | 0.00999 ± 0.0023
12 | UCCUGGAACAGCUUCGAUAGUAUUUAGUUA | 0.262 ± 0.015 | 0.00483 ± 0.0022 | 0.00251 ± 0.0023
13 | UCCUGGAAAGCUUGCAUAGUAUUUAGUUA | 0.276 ± 0.016 | 0.00624 ± 0.0022 | 0.035 ± 0.0098
14 | UCCUGGUAGAGCUUGCAUAGUAAUUAGUUA | 0.177 ± 0.021 | 0.00729 ± 0.0024 | 0.00406 ± 0.0024
15 | UCCUGGAACAGCUUGAAUAGUAUUUAGUUA | 0.243 ± 0.023 | 0.00657 ± 0.0025 | 0.0656 ± 0.017
16 | UCCUGCUUCAGCUUGCAUAGUAAUUAGUUA | 0.253 ± 0.022 | 0.00622 ± 0.0021 | 0.00863 ± 0.003
17 | UCCUGGAUCUGCUUGCAAAGUAUUUAGUUA | 0.0598 ± 0.013 | 0.0085 ± 0.0023 | 0.0405 ± 0.011
18 | UCCUGCUACAACUUGCAUAGUAUUUAGUUA | 0.247 ± 0.023 | 0.00739 ± 0.0024 | 0.00776 ± 0.0029
19 | UCCUCCUACAGCUUGCAUAGUAUAAAGUUA | 0.137 ± 0.023 | 0.00301 ± 0.0023 | 0.00527 ± 0.0031
20 | UCCUCCUACAGCAUGCAAAGUAUUUAGUUA | 0.161 ± 0.015 | 0.00732 ± 0.0021 | 0.0492 ± 0.017
21 | UCCUGGAUGUGCUUGCAUAGUUUUUAGUUA | 0.0127 ± 0.0066 | 0.00796 ± 0.0026 | 0.00538 ± 0.0024
22 | UCCUGCUACUGCUAGCAUAGUAUUUAGUUA | 0.253 ± 0.017 | 0.0054 ± 0.0023 | 0.0129 ± 0.0034
23 | UCCUGGAACAGCAUUGCAUAGUAUUUAGUUA | 0.233 ± 0.024 | 0.00862 ± 0.0022 | 0.015 ± 0.0044
24 | UCCUGGAUGAGCUUGCAUAUUAUUUAGUUA | 0.0637 ± 0.0072 | 0.00304 ± 0.003 | 0.00658 ± 0.0032
25 | UCCUGGAACGGCUUGCAUAGUAUUUAGUUA | 0.259 ± 0.017 | 0.0129 ± 0.0024 | 0.0243 ± 0.0075
26 | UCCUGGAACAGCUUGCAUAGUCUUUAGUUA | 0.197 ± 0.016 | 0.00483 ± 0.0022 | 0.00979 ± 0.0029
